According to PubChem BioAssay (Tox21):
Records with an inconclusive call do not appear. The source made the active and inactive calls. Unless noted, calls come from the whole dose curve.

What was measured:
[1] = Nuclear factor erythroid 2-related factor 2/antioxidant responsive element (Nrf2/ARE) small molecule agonists: qHTS cell viability counter screen in human keratinocytes (AID 1919968; active = well fitted curve in the direction sought with a large enough effect in the repeat runs; an effect the other way counts as inactive or inconclusive; note: nearly all actives have a fitted effect of over 55% in size; note: potency is the fitted concentration of half-maximal effect)
Procedure, shortened: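 Seed 1,500 KeratinoSens cells per well, then incubate 5 h at 37 C/5% CO2. Add compounds in DMSO and incubate 23 h. Add CellTiter-Fluor, wait 1 h and read fluorescence.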

[2] = Nuclear factor erythroid 2-related factor 2/antioxidant responsive element (Nrf2/ARE) small molecule agonists: luciferase reporter gene qHTS assay in human keratinocytes (AID 1919969); note: nearly all actives have a fitted effect of over 35% in size; note: potency is the fitted concentration of half-maximal effect
[3] = target: Gonadotropin-releasing hormone receptor (Homo sapiens) (UniProt P30968); assay: Human gonadotropin-releasing hormone receptor (GnRHR) small molecule agonists, calcium flux assay in GnRHR-HEK293 cells (AID 1920063); note: nearly all actives have a fitted effect of over 35% in size
Chain of Gonadotropin-releasing hormone receptor (Homo sapiens) (P30968 whole entry, looked up): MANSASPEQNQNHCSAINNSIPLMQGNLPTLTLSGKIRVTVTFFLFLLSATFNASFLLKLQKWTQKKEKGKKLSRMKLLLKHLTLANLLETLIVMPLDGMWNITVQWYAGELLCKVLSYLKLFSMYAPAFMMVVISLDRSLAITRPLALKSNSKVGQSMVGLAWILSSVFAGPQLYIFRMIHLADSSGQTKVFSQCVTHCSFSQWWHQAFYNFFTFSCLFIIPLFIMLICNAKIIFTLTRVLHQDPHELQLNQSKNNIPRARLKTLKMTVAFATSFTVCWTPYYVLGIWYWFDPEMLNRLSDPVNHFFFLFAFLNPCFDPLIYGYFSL
Procedure, shortened: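 Cells: HEK293 stably expressing human GnRHR. Steps: overnight (18 h) culture, 1 h calcium dye loading at 37 C, compound addition, kinetic fluorescence read at 480/540 nm. Each compound tested at 15 concentrations in triplicate.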

[4] = target: KiSS-1 receptor (Homo sapiens) (UniProt Q969F8); assay: Human kisspeptin (KISS1R) small molecule agonists, calcium flux assay in KISS1R-HEK293 cells (AID 1920064; active = well fitted curve in the direction sought with a large enough effect in the repeat runs; an effect the other way counts as inactive or inconclusive)
Chain of KiSS-1 receptor (Homo sapiens) (Q969F8 whole entry, looked up): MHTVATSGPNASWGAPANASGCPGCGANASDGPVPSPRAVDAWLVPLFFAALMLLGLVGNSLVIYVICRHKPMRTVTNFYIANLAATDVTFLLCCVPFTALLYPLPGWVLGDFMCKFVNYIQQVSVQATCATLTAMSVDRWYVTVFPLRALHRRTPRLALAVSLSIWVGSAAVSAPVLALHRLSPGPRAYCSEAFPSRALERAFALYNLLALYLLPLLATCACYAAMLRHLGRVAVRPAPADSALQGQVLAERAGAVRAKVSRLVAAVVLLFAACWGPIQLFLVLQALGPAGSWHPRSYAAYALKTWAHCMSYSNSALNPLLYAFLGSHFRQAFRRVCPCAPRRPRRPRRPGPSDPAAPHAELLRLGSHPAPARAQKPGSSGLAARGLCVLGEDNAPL
Procedure, shortened: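 Cells plated and incubated 18 h; dye added, 1 h at 37 C; compounds in DMSO pinned in; signal read at 480/540 nm every second for 3 min. Each compound tested at 15 concentrations in triplicate.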

[5] = G protein-coupled receptor (GPCR) small molecule agonists, calcium flux assay: HEK293 wild type cell line counter screen (AID 1920065)
Procedure, shortened: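 Counter-screen of the Tox21 10K library for non-specific calcium release: dye-loaded cells received compounds in DMSO and were monitored by kinetic fluorescence (480/540 nm, 3 min). Fifteen concentrations, run in triplicate.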

[6] = p53 small molecule agonists, cell-based qHTS assay with human liver microsomes (AID 1963577)
Procedure, shortened: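 Compounds act here after metabolic activation: human liver microsomes and NADPH, both at 0.5 mg/mL final, were co-added to p53RE-bla cells. Incubation ran 16 h at 37 C, followed by LiveBLAzer detection.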

[7] = p53 small molecule agonists, cell-based qHTS assay with rat liver microsomes (AID 1963578)
Procedure, shortened: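 Read-out is beta-lactamase reporter fluorescence (LiveBLAzer, 2 h, room temperature, dark) in p53RE-bla cells treated 16 h at 37 C with compound, rat liver microsomes and NADPH, both 0.5 mg/mL final.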

[8] = p53 small molecule agonists, cell-based qHTS assay with human liver microsomes: qHTS cell viability counter screen (AID 1963579); note: nearly all actives have a fitted effect of over 45% in size; note: potency is the fitted concentration of half-maximal effect
Procedure, shortened: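 Cells carrying the p53 response-element beta-lactamase reporter are treated for 16 h at 37 C with test compounds in the presence of human liver microsomes and NADPH (both 0.5 mg/mL final); ATP-based CellTiter-Glo luminescence then reports viability.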

[9] = p53 small molecule agonists, cell-based qHTS assay with rat liver microsomes: qHTS cell viability counter screen (AID 1963580); note: nearly all actives have a fitted effect of over 45% in size; note: potency is the fitted concentration of half-maximal effect
Procedure, shortened: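 p53RE-bla HCT-116 cells (4,000/well) rested 5 h at 37 C, then given Tox21 compounds in DMSO with rat liver microsomes (0.5 mg/mL final) plus NADPH (0.5 mg/mL final) for 16 h at 37 C. Viability read by CellTiter-Glo luminescence after 30 min at room temperature.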

[10] = p53 small molecule agonists, cell-based qHTS assay: qHTS cell viability counter screen (AID 1963581); note: nearly all actives have a fitted effect of over 45% in size; note: potency is the fitted concentration of half-maximal effect
Procedure, shortened: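 Cells: HCT-116 with p53 response element-driven beta-lactamase. Treatment: 16 h, 37 C, compounds in DMSO. Read: CellTiter-Glo luminescence after 30 min RT.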

[11] = p53 small molecule agonists, cell-based qHTS assay (AID 1963582; active = well fitted activation curve with a large enough effect in the signal ratio in the repeat runs, not every such curve was filed as active; the % refers to the signal ratio)
Procedure, shortened: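 Quantitative HTS in p53RE-bla cells: after a 5 h settling period, compounds delivered in DMSO were left on cells for 16 h at 37 C, and reporter induction was measured as fluorescence following 2 h substrate loading.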

[12] = cAMP Responsive Elements (CRE) small molecule antagonists, cell-based qHTS assay (AID 1963591; active = well fitted inhibition curve with a large enough effect in the signal ratio in the repeat runs, not every such curve was filed as active; the % refers to the signal ratio)
Procedure, shortened: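 Antagonist mode: test compounds are co-incubated with the adenylyl cyclase activator NKH477 (0.25 uM final) on CRE-bla HEK293T cells for 3 h at 37 °C, followed by LiveBLAzer substrate loading.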

[13] = target: Beta-2 adrenergic receptor (Homo sapiens) (UniProt P07550); assay: Adrenergic beta2 receptor (ADRB2) small molecule antagonists, cell-based qHTS assay (AID 1963592); note: series mostly up to about 92 µM; nearly all actives have a fitted effect of over 50% in size
Chain of Beta-2 adrenergic receptor (Homo sapiens) (P07550 whole entry, looked up): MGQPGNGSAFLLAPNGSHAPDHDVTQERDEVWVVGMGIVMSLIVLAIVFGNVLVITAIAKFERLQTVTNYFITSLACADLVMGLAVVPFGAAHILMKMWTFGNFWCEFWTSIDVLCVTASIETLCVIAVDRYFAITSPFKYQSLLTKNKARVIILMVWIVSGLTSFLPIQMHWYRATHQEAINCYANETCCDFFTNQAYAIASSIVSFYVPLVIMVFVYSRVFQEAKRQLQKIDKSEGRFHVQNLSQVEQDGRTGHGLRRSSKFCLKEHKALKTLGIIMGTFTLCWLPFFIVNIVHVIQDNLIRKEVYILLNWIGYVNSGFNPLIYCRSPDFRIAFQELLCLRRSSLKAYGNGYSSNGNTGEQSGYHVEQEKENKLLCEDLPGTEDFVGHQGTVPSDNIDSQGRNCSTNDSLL
Procedure, shortened: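 Cells (CHO, stable ADRB2 overexpression) incubated 18-20hr at 37C; compounds added from DMSO; agonist mix (1nM isoproterenol, 100uM IBMX, 25uM Ro-20-1724) added; 0.5hr RT; d2-cAMP and anti-cAMP-cryptate added; 1hr RT; 665/615 nm read.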

[14] = target: Beta-2 adrenergic receptor (Homo sapiens) (UniProt P07550); assay: Adrenergic beta2 receptor (ADRB2) small molecule agonists, cell-based qHTS assay (AID 1963593);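 note: CHO cells stably overexpressing human ADRB2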
Procedure, shortened: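 CHO cells stably over-expressing ADRB2 were plated overnight at 37C, then dosed with compounds plus a stimulation mix containing 100uM IBMX and 25uM Ro-20-1724 for 0.5hr at room temperature. cAMP was measured by HTRF competition, 1hr.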

[15] = target: D(2) dopamine receptor (Homo sapiens) (UniProt P14416); assay: Dopamine D2 receptor (DRD2) small molecule agonists, cell-based qHTS assay (AID 1963594); note: nearly all actives have a fitted effect of over 35% in size
Chain of D(2) dopamine receptor (Homo sapiens) (P14416 whole entry, looked up): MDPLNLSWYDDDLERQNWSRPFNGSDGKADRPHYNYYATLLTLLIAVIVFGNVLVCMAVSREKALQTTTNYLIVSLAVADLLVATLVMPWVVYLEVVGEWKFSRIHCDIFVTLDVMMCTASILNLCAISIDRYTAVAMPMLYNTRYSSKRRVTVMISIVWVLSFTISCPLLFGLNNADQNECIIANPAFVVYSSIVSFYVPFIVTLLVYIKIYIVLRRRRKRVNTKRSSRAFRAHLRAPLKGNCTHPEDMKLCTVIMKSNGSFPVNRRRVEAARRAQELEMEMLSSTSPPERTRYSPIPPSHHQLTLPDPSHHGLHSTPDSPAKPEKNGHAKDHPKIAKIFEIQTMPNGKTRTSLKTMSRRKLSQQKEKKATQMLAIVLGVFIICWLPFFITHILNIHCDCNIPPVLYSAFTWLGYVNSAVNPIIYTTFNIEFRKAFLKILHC
Procedure, shortened: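 HEK293 cells stably expressing DRD2 were cultured 24 h at 37 C, then given Ro20-1724 (0.1 mM final) and compounds for 10 min at room temperature. NKH477 (200nM) was then added for 30 min. cAMP was read by HTRF.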

[16] = target: D(2) dopamine receptor (Homo sapiens) (UniProt P14416); assay: Dopamine D2 receptor (DRD2) small molecule antagonists, cell-based qHTS assay (AID 1963595; active = well fitted inhibition curve with a large enough effect in the signal ratio in the repeat runs, with a control signal flat; the % refers to the signal ratio)
Procedure, shortened: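 HEK293 cells stably expressing DRD2 were preincubated with 0.1 mM Ro20-1724, then with compound for 10 min at room temperature. Cells were stimulated with 200 nM NKH477 plus 12 nM quinpirole for 30 min, and cAMP was read by HTRF.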

[17] = target: 5-hydroxytryptamine receptor 2A (Homo sapiens) (UniProt P28223); assay: 5-hydroxytryptamine receptor 2A (HTR2A) small molecule agonists, cell-based qHTS assay (AID 1963587); note: nearly all actives have a fitted effect of over 30% in size
Chain of 5-hydroxytryptamine receptor 2A (Homo sapiens) (P28223 whole entry, looked up): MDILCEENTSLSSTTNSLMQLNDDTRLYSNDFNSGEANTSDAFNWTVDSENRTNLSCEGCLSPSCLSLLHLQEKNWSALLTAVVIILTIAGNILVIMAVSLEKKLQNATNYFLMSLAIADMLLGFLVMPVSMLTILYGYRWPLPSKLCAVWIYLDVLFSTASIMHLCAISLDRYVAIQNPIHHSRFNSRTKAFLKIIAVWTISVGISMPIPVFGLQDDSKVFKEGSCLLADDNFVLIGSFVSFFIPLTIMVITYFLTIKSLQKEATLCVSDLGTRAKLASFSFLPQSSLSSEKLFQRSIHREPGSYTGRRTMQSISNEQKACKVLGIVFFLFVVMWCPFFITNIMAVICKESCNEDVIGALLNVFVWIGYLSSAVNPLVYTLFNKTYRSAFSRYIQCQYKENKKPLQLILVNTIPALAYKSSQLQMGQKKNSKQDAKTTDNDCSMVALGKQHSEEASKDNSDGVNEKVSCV
Procedure, shortened: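 HTR2A-CHO cells, plated 18 h at 37 C/5% CO2, dye-loaded 1 h at 37 C; compounds in DMSO added by pin tool (agonist mode). Intracellular calcium flux read as kinetic fluorescence on FDSS over 2 min at 1 s intervals.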

[18] = target: Muscarinic acetylcholine receptor M1 (Homo sapiens) (UniProt P11229); assay: Cholinergic receptor muscarinic 1 (CHRM1) small molecule antagonists, cell-based qHTS assay (AID 1963588); note: nearly all actives have a fitted effect of over 40% in size
Chain of Muscarinic acetylcholine receptor M1 (Homo sapiens) (P11229 whole entry, looked up): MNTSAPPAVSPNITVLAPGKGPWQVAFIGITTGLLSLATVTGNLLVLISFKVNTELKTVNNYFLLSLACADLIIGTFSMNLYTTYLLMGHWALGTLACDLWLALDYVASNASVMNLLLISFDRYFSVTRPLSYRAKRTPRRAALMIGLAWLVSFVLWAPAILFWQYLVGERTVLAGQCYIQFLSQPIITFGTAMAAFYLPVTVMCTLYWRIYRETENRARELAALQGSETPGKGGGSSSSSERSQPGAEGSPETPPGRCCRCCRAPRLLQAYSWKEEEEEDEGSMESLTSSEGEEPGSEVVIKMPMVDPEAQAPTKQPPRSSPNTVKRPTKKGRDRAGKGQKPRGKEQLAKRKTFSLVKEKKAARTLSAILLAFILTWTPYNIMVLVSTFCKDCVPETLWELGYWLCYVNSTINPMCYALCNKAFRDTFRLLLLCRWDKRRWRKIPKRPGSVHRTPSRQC
Procedure, shortened: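 CHRM1-CHO calcium-flux assay, antagonist mode. Cells were seeded 18 h, dye-loaded 1 h at 37 C and given compound for 5 min at RT, then acetylcholine was added at 50nM. FDSS fluorescence was read 3 min; 15 concentrations, three runs.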

[19] = target: Muscarinic acetylcholine receptor M1 (Homo sapiens) (UniProt P11229); assay: Cholinergic receptor muscarinic 1 (CHRM1) small molecule agonists, cell-based qHTS assay (AID 1963589); note: nearly all actives have a fitted effect of over 35% in size
Procedure, shortened: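 Agonist-mode qHTS in CHO cells stably carrying human muscarinic M1. Intracellular calcium is tracked by fluorescence every second after compound transfer; each compound runs at 15 concentrations in three independent runs.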

[20] = cAMP Responsive Elements (CRE) small molecule agonists, cell-based qHTS assay (AID 1963590)
Procedure, shortened: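 Agonist mode qHTS in CRE-bla HEK 293T cells: compounds dosed from DMSO for 3 h at 37 C/5% CO2, followed by LiveBLAzer B/G FRET substrate for 2 h at room temperature.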

Measured: Potency

Cc1ccc(C(=O)c2ccc(CC(=O)O)n2C)cc1
not listed: [16] | [17] | [18] | [19] | [20]
inactive: all other assays above

CC[C@H]1OC(=O)[C@H](C)[C@@H](O[C@H]2C[C@@](C)(OC)[C@@H](O)[C@H](C)O2)[C@H](C)[C@@H](O[C@@H]2O[C@H](C)C[C@H](N(C)C)[C@H]2O)[C@](C)(OC)C[C@@H](C)C(=O)[C@H](C)[C@@H](O)[C@]1(C)O
not listed: [14] | [15] | [17] | [18] | [19] | [20]
inactive: all other assays above

C[C@@H]1[C@H](O)[C@@H](C)/C=C/C=C\C=C\C=C\C=C\C=C\C=C\[C@H](O[C@@H]2O[C@H](C)[C@@H](O)[C@H](N)[C@@H]2O)C[C@@H]2O[C@](O)(C[C@@H](O)C[C@@H](O)[C@H](O)CC[C@@H](O)C[C@@H](O)CC(=O)O[C@H]1C)C[C@H](O)[C@H]2C(=O)O (stereo in doubt)
active: [2] 68.6 µM
not listed: [12] | [17] | [18] | [19] | [20]
inactive: all other assays above

Cc1c(C2(c3cc(Br)c(O)c(Br)c3C)OS(=O)(=O)c3ccccc32)cc(Br)c(O)c1Br
active: [1] 21 µM | [10] 22.3 µM
not listed: [11] | [13] | [14] | [15] | [16]
inactive: all other assays above

O=S1(=O)CC(Cl)(Cl)C(Cl)(Cl)C1
inactive: [3] | [4] | [5] | [6] | [7] | [17] | [18] | [19]
active: [1] 6.11 µM | [2] 2.43 µM | [8] 5.76 µM | [9] 18.2 µM | [10] 16.2 µM

Nc1ccc(C(=O)O)c(O)c1
not listed: [14] | [17] | [18] | [19] | [20]
inactive: all other assays above

C=C(C)CCCC(C)CCO (configuration not stated)
not listed: [11] | [14]
inactive: all other assays above

CC1COc2c(N3CCN(C)CC3)c(F)cc3c(=O)c(C(=O)O)cn1c23 (configuration not stated)
not listed: [13] | [14] | [15] | [16] | [17] | [18] | [19] | [20]
inactive: all other assays above
